Test results: the supplement of paper PMC11732987, “Enantioselective OTUD7B fragment discovery through chemoproteomics screening and high-throughput optimisation” (Communications Chemistry, 2025)

Legend:
Assay in all cases: log2 ratio of Biotin-Ahx-Ub-VS probe labelling (fragment/DMSO); higher = less target engagement (more negative = stronger competition), active = hit call of the paper (q ≤ 0.05, log2 ratio ≤ -1)
Conditions in all cases: compound concentration: 200 uM; treatment time: 3 h
[1] = target: USP16 (UniProt Q9Y5T5)
Sequence of USP16 (Q9Y5T5 whole entry, looked up, the tested form may be a part): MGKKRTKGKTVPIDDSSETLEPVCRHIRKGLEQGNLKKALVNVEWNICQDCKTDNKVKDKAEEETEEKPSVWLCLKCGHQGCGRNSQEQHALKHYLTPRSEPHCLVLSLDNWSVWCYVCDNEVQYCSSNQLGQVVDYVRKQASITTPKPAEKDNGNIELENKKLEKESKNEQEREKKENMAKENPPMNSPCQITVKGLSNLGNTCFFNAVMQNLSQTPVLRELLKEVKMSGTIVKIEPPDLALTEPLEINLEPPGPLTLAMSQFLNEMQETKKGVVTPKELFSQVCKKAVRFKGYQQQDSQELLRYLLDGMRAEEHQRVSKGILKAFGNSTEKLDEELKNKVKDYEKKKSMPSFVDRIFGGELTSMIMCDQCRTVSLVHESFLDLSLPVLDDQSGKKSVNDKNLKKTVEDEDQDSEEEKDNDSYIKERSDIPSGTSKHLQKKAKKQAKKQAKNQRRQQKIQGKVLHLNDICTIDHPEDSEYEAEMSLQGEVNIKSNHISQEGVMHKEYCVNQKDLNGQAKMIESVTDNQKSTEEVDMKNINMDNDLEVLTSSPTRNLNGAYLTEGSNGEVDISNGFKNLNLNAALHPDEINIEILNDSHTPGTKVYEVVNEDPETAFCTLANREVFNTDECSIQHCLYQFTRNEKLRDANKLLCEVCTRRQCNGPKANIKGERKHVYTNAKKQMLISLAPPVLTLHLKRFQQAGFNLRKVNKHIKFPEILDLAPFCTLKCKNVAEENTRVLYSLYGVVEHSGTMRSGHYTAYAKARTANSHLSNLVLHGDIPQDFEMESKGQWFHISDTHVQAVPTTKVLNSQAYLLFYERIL
Method in brief: (§1)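 Labelled DUBs were enriched with NeutrAvidin, digested with LysC and trypsin, and run by diaPASEF LC-MS/MS. The labelling used Biotin-Ahx-Ub-VS at 0.5 µM final for 1 h on HEK293T lysate (495 µg per sample) previously treated in triplicate with fragment at 200 µM or vehicle for 3 h. Values are average log2 fragment/vehicle ratios by unpaired t-test on global-median-normalised Spectronaut quantities of proteins with ≥2 unique peptides.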

[2] = target: T1, USP19 (UniProt O94966)
T1 sequence (whole entry): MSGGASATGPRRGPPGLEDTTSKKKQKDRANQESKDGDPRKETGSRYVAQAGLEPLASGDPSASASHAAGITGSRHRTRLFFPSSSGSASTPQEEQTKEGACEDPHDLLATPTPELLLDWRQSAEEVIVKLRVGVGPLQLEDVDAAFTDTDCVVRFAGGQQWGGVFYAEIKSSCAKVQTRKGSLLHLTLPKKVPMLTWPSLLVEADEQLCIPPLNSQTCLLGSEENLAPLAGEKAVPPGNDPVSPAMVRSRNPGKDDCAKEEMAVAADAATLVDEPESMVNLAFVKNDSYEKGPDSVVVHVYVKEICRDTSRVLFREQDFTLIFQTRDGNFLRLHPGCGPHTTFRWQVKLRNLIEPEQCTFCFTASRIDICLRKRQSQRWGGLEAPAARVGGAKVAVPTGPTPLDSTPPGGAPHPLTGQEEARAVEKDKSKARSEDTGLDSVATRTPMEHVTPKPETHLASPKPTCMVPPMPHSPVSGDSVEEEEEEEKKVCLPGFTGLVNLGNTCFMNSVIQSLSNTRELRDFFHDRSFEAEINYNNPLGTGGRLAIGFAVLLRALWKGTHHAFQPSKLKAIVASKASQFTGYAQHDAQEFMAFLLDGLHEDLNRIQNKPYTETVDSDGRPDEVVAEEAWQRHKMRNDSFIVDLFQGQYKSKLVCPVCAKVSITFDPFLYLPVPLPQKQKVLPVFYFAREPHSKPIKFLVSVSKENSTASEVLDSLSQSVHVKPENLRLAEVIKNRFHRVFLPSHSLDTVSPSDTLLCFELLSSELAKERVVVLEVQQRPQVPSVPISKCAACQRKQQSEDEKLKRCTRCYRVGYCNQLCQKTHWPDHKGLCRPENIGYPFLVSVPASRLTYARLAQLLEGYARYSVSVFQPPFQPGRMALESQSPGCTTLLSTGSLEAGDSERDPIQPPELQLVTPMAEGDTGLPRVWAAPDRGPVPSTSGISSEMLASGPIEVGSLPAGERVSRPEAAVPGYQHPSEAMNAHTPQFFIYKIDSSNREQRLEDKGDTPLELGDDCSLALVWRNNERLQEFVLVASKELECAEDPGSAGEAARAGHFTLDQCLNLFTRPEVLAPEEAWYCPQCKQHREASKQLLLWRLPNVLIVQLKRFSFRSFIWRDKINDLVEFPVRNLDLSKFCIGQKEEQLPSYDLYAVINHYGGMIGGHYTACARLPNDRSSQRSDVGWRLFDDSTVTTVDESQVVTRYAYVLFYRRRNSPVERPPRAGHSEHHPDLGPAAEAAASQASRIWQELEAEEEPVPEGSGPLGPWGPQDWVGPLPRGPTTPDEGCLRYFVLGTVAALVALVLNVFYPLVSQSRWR
Method in brief: as §1

[3] = target: USP24 (UniProt Q9UPU5)
Sequence of USP24 (Q9UPU5 whole entry): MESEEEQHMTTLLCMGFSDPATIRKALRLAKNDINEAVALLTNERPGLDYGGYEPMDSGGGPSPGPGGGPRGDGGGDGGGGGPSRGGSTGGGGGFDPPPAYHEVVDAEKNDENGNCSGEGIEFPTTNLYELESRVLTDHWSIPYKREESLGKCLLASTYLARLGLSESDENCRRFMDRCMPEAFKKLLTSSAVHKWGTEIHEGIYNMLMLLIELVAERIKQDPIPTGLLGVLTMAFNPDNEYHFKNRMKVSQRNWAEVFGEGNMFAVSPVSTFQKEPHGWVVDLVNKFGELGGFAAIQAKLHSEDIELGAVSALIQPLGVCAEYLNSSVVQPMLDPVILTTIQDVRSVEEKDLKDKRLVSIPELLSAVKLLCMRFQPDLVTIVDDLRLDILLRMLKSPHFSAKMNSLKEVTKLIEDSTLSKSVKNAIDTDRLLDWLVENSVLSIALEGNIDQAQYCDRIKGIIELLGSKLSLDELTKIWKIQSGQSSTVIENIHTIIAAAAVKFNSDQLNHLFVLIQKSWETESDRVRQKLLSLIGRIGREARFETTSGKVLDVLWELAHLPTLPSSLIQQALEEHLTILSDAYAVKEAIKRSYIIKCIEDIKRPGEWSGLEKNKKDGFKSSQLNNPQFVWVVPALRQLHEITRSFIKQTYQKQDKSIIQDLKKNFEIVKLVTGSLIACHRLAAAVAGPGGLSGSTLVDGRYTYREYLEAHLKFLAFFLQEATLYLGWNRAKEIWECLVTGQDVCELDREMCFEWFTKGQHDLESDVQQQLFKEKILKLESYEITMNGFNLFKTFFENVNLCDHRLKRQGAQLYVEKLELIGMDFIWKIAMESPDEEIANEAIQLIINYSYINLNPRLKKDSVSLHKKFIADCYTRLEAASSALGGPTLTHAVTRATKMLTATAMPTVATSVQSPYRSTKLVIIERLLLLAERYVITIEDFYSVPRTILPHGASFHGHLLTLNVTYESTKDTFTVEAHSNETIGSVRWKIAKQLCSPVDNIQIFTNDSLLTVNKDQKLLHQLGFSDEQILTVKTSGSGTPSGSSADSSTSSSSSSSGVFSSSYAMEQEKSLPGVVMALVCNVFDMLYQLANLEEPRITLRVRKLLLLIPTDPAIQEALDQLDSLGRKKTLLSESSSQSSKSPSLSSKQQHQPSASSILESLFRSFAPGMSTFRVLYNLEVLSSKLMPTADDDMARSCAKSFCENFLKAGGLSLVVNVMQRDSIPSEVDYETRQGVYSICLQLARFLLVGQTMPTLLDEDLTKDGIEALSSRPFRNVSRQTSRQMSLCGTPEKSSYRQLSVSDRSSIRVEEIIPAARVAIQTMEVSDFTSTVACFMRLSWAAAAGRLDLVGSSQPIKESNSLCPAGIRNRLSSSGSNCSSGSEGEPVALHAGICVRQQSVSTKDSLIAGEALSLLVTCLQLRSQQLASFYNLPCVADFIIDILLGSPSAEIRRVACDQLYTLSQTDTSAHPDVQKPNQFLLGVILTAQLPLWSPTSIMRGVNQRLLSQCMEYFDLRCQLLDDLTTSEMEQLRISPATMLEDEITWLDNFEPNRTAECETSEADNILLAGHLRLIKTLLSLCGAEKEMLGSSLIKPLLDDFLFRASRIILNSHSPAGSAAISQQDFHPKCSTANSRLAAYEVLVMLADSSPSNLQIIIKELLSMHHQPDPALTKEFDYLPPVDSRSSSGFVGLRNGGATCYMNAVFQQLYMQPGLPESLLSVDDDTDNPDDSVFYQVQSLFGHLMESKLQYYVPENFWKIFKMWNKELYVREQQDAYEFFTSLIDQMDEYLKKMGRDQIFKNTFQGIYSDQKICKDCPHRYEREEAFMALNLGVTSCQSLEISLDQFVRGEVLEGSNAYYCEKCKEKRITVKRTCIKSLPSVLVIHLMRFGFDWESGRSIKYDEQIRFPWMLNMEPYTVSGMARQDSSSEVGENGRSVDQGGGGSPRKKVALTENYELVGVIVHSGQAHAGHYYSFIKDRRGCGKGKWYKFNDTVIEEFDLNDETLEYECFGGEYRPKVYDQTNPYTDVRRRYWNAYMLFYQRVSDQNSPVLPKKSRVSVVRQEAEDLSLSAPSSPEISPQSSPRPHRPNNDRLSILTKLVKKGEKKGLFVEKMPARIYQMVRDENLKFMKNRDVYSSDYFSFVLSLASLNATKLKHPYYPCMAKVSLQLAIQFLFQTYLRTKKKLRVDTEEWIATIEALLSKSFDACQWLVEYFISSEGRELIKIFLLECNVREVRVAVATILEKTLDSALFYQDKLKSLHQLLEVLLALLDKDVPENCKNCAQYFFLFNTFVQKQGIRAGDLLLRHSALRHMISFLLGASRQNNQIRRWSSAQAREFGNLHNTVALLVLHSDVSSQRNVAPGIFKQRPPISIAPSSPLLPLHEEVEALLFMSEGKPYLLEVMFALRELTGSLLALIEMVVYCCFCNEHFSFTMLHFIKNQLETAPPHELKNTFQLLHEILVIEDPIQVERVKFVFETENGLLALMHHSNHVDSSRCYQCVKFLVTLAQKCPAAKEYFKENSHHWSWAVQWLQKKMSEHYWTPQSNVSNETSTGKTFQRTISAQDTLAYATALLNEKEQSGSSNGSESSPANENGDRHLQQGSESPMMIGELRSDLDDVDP
Method in brief: as §1

[4] = target: T2, USP25 (UniProt Q9UHP3)
T2 sequence (whole entry): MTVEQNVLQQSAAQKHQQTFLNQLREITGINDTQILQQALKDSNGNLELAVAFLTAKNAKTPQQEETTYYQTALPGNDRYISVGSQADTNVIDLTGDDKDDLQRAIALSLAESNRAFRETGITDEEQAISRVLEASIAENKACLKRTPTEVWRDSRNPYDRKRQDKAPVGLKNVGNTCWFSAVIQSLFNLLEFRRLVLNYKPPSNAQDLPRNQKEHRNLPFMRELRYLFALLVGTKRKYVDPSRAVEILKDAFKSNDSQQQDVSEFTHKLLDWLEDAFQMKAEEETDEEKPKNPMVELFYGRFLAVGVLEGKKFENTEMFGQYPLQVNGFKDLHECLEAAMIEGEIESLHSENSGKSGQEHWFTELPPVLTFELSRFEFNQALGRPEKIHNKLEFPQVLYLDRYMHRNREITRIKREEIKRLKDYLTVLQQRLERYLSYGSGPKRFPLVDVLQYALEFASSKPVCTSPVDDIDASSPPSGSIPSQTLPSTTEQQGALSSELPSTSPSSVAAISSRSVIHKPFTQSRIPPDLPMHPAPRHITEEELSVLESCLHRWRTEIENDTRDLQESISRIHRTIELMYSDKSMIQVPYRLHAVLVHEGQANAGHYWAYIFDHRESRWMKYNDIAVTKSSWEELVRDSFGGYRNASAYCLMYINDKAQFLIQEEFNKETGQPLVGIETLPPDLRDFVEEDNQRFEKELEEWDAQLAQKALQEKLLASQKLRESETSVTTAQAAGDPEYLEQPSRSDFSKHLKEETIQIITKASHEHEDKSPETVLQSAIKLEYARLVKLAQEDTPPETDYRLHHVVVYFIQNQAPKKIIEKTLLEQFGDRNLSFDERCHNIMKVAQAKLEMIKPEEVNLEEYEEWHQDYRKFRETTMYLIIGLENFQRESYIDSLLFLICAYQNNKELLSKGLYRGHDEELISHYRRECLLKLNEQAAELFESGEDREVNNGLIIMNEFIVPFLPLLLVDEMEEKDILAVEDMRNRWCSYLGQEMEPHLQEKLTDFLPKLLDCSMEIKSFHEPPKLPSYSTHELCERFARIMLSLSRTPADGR
Method in brief: as §1

[5] = target: T3, USP28 (UniProt Q96RU2)
T3 sequence (whole entry): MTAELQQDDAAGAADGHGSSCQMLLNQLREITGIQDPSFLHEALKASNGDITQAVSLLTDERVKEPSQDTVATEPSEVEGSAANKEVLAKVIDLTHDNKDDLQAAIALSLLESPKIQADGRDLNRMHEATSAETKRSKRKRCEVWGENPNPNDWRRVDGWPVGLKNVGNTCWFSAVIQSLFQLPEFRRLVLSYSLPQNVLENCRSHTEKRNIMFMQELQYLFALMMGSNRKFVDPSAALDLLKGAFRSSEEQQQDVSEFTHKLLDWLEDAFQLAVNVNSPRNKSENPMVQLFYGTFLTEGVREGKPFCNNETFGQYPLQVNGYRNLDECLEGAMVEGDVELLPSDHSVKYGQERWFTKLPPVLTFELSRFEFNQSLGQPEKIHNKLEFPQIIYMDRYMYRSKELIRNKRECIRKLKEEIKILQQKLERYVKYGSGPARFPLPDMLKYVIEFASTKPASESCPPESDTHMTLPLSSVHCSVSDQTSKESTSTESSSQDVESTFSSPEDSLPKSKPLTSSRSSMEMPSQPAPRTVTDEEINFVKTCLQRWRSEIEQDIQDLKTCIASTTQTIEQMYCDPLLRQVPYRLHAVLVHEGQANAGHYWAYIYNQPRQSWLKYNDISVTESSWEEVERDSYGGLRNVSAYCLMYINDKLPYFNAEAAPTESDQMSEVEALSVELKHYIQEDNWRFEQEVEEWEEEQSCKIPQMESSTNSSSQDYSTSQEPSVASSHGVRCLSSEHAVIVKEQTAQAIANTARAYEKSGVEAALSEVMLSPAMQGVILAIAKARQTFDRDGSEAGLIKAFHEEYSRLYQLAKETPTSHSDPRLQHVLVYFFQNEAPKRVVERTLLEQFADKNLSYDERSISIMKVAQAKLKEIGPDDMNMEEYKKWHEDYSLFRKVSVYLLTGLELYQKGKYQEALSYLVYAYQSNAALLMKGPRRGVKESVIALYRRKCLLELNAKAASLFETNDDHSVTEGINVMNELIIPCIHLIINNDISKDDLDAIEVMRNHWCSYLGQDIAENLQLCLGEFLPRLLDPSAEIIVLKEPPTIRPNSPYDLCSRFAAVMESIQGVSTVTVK
Method in brief: as §1

Measured: log2 ratio of Biotin-Ahx-Ub-VS probe labelling

O=C(CN1CCN(C(=O)CCl)CC1)Nc1cccc(F)c1
inactive: [1] -0.245 | [2] -0.265 | [3] -0.335 | [4] -0.473 | [5] -0.428
